Reference: PubChem BioAssay AID1159580 (chemical genetic matrix, 2015)
Where “and” joins values, the source holds several entries; their conditions need not be identical. Equal entries are not always repeated. Out of some 5,500 compounds screened, about 2,000 (36%) were called active. Roughly 18% stayed inconclusive and do not appear here. Rule as the data show it: active = normalized growth mostly below about 0.91 (no sharp cut-off); inconclusive = no clear call, values can overlap the other calls; inactive = mostly above about 0.92. The list shows a part of the results.

Assay: chemical genetic growth profiling, strain panel (AID 1159580);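 also: tested at 20 µM; growth read once vehicle control cultures reached saturation at 30 °C; 1 = growth at the plate median or of vehicle wells; lower values mean less growth of the strain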
Settings: S. cerevisiae deletion strains, growth OD

Measured: normalized growth

CCN(CCO)CCCC(C)Nc1ccnc2cc(Cl)ccc12 (configuration not stated)
inactive: locus YAL013W, strain DEP1, stronger effect = lower value 1.01 | locus YAL021C, strain ccr4, stronger effect = lower value 1.03 | locus YAL026C, strain drs2, stronger effect = lower value 1 | locus YAL030W, strain snc1, stronger effect = lower value 0.997 | locus YBL061C, strain skt5, stronger effect = lower value 1 | locus YBR009C, strain hhf1, stronger effect = lower value 1.01 | locus YBR021W, strain FUR4, stronger effect = lower value 1 | locus YBR023C, strain chs3, stronger effect = lower value 0.998 | locus YBR171W, strain sec66, stronger effect = lower value 1.01 | locus YBR229C, strain ROT2, stronger effect = lower value 0.991 | locus YBR231C, strain swc5, stronger effect = lower value 1.01 | locus YBR279W, strain paf1, stronger effect = lower value 1.01 | locus YCL011C, strain gbp2, stronger effect = lower value 1 | locus YCL016C, strain dcc1, stronger effect = lower value 1 | locus YCL029C, strain bik1, stronger effect = lower value 1.01 | locus YCL061C, strain MRC1, stronger effect = lower value 0.993 | locus YCL069W, strain vba3, stronger effect = lower value 0.998 | locus YCR088W, strain abp1, stronger effect = lower value 0.997 | locus YDL005C, strain med2, stronger effect = lower value 0.994 | locus YDL035C, strain GPR1, stronger effect = lower value 1.02 | locus YDL040C, strain nat1, stronger effect = lower value 0.999 | locus YDL074C, strain BRE1, stronger effect = lower value 1.01 | locus YDL101C, strain DUN1, stronger effect = lower value 1.02 | locus YDL134C, strain PPH21, stronger effect = lower value 1 | locus YDL185W, strain tfp1, stronger effect = lower value 1.01 | locus YDL192W, strain arf1, stronger effect = lower value 1.01 | locus YDR001C, strain nth1, stronger effect = lower value 1 | locus YDR069C, strain doa4, stronger effect = lower value 1.01 | locus YDR101C, strain arx1, stronger effect = lower value 1.02 | locus YDR137W, strain rgp1, stronger effect = lower value 0.978 | locus YDR150W, strain NUM1, stronger effect = lower value 1.01 | locus YDR159W, strain sac3, stronger effect = lower value 0.999 | locus YDR162C, strain NBP2, stronger effect = lower value 1.01 | locus YDR195W, strain ref2 1 | locus YDR297W, strain sur2, stronger effect = lower value 1.01 | locus YDR318W, strain mcm21, stronger effect = lower value 1.03 | locus YDR334W, strain swr1, stronger effect = lower value 1.01 | locus YDR335W, strain msn5, stronger effect = lower value 0.999 | locus YDR388W, stronger effect = lower value 1.01 | locus YDR392W, strain spt3, stronger effect = lower value 1.03 | locus YDR502C, strain sam2, stronger effect = lower value 1.02 | locus YEL003W, strain gim4, stronger effect = lower value 1 | locus YEL037C, strain rad23, stronger effect = lower value 1.01 | locus YEL061C, strain CIN8 (second series), stronger effect = lower value 1.01 | locus YEL061C, strain CIN8, stronger effect = lower value 1.01 | locus YER015W, strain faa2, stronger effect = lower value 1.01 | locus YER016W, strain bim1, stronger effect = lower value 1 | locus YER110C, stronger effect = lower value 1.01 | locus YER111C, strain swi4, stronger effect = lower value 1 | locus YER155C, strain BEM2 (second series), stronger effect = lower value 1 | locus YER155C, strain BEM2, stronger effect = lower value 1.01 | locus YER167W, strain BCK2, stronger effect = lower value 1.01 | locus YFR010W, strain ubp6, stronger effect = lower value 1.01 | locus YGL078C, strain dbp3, stronger effect = lower value 1.02 | locus YGL086W, strain mad1, stronger effect = lower value 1.02 | locus YGL167C, strain pmr1, stronger effect = lower value 0.994 | locus YGL173C, strain kem1, stronger effect = lower value 0.996 | locus YGL227W, strain vid30, stronger effect = lower value 0.997 | locus YGL240W, strain doc1, stronger effect = lower value 1.01 | locus YGL248W, strain PDE1, stronger effect = lower value 0.993 | locus YGL253W, strain hxk2, stronger effect = lower value 0.999 | locus YGR078C, strain PAC10, stronger effect = lower value 1.03 | locus YGR135W, strain pre9, stronger effect = lower value 1.01 | locus YGR229C, strain SMI1, stronger effect = lower value 1.03 | locus YGR252W, strain gcn5, stronger effect = lower value 1.21 | locus YHR013C, strain ard1, stronger effect = lower value 1 | locus YHR027C, strain rpn1, stronger effect = lower value 0.988 | locus YHR030C, strain SLT2, stronger effect = lower value 1.01 and 0.985 | locus YHR079C, strain IRE1 (second series), stronger effect = lower value 1.01 | locus YHR079C, strain IRE1, stronger effect = lower value 0.99 | locus YHR094C, strain hxt1, stronger effect = lower value 1.01 | locus YHR129C, strain ARP1, stronger effect = lower value 1.01 | locus YHR142W, strain chs7, stronger effect = lower value 1 | locus YHR200W, strain rpn10, stronger effect = lower value 1.02 | locus YIL066C, strain RNR3, stronger effect = lower value 1.03 | locus YIL073C, strain SPO22, stronger effect = lower value 1.05 | locus YIL125W, strain kgd1, stronger effect = lower value 1 | locus YIR030C, strain dcg1, stronger effect = lower value 1.01 | locus YJL092W, strain hpr5, stronger effect = lower value 0.998 | locus YJL095W, strain BCK1 (second series), stronger effect = lower value 0.995 | locus YJL095W, strain BCK1, stronger effect = lower value 1.01 | locus YJL115W, strain asf1, stronger effect = lower value 1.01 | locus YJL129C, strain trk1, stronger effect = lower value 0.991 | locus YJL134W, strain LCB3, stronger effect = lower value 1.01 | locus YJL154C, strain vps35, stronger effect = lower value 1.01 | locus YJL164C, strain tpk1, stronger effect = lower value 1 | locus YJL166W, strain qcr8, stronger effect = lower value 1 | locus YJL168C, strain set2, stronger effect = lower value 1.01 | locus YJL187C, strain SWE1 (second series), stronger effect = lower value 1.02 | locus YJL187C, strain SWE1, stronger effect = lower value 0.999 | locus YJR043C, strain POL32, stronger effect = lower value 1.04 | locus YJR066W, strain TOR1, stronger effect = lower value 0.961
